High-throughput results: PubChem, National Center for Advancing Translational Sciences (NCATS)
LASV entry inh – Lassa virus entry inhibition; Lassa virus pseudotype entry inhibition, cell reporter; Potency, µM (highest dose often 37.9 µM), inactives show top-dose activity change, negative = inhibition, actives largely listed as inhibitors; 1.2% of 300,000 active; AID 540256; calls by dose curve; tested in HEK293 cells; note: potency is the fitted concentration of half-maximal effect; nearly all actives have a fitted effect of over 50% in size
FMDV inh – foot and mouth disease virus antiviral activity | Potency, µM (highest dose often 57.9 µM), for the others: top-dose activity change, negative = inhibition, hits mostly inhibitors | FMDV antiviral cell-based qHTS | 1.2% of 410,000 active; calls by dose curve; tested in HEK293T cells; note: read-out not given here; potency is the fitted concentration of half-maximal effect; nearly all actives have a fitted effect of over 45% in size
VACV mCherry inh – vaccinia inhibition (mCherry reporter); Vaccinia virus mCherry reporter infection, fluorescence; Potency, µM (highest dose often 36.5 µM), without a hit: top-dose activity change, negative = inhibition, actives largely listed as inhibitors; 0.63% of 310,000 active; calls by dose curve; tested in A549 cells; note: potency is the fitted concentration of half-maximal effect; nearly all actives have a fitted effect of over 35% in size
HCMV antiviral – blocks human cytomegalovirus replication; HFF cells, HCMV-luciferase reporter, 72 h; stronger effect = lower value; activity change, negative = inhibition, % at 57.5 µM; 4.5% of 410,000 active; in the data active = activity change below about -60%; inconclusive = no clear call, values can overlap the other calls; inactive = above about -39%
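Inhibition of viral replication was scored as loss of reporter luminescence in HFFs infected with HCMV-luciferase (MOI 1 PFU/cell) for 72 h; compounds tested at 2 doses, normalized to buffer and Salinomycin controls.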
MARV entry inh – Marburg virus entry inhibition. 1.8% of 300,000 active. Marburg virus pseudotyped entry inhibition, cell reporter. Potency, µM (highest dose often 37.8 µM), without a hit: at the highest dose activity change, negative = inhibition, hits mostly inhibitors. AID 540276; calls by dose curve; tested in HEK293 cells; note: potency is the fitted concentration of half-maximal effect
Vaccinia Venus – inhibitors of vaccinia virus (Venus reporter). Vaccinia virus Venus reporter expression, fluorescence. 0.46% of 330,000 active. Potency, µM (series often up to 36.5 µM), inactives show at the highest dose activity change, negative = inhibition, hits mostly inhibitors; calls by dose curve; tested in A549 cells; note: potency is the fitted concentration of half-maximal effect; nearly all actives have a fitted effect of over 30% in size
An asterisk follows results filed as active; i = inactive; ? = inconclusive; / = no result shown; + = active, no number; ! = not confirmed by another sample; [ ] = remark or other dose. Sampled rows, rich in hits. Any-hit rate of the full collection: about 6.5%. % is set by controls: 0 for no effect and ±100 for the full control effect.

SMILES	LASV entry inh	FMDV inh	VACV mCherry inh	HCMV antiviral	MARV entry inh	Vaccinia Venus
O=C(O)C=Cc1ccc(Cn2ccnc2)cc1	/	-10.0%	/	/	/	/
COc1ccccc1Nc1ncnc2scc(-c3ccc(F)cc3)c12	5.3%[46.1 µM]	?	2.1%	-82.5*	/	-1.4%
COc1ccc(OC)c([C@@H](O)[C@H](C)N)c1	/	-8.0%	i	/	/	-6.6%
CCCCCCN1C[C@@H](O)[C@H](n2cc(COC(=O)c3ccccc3)nn2)C[C@@H]1c1ccc(OC)cc1	/	-21.6%	-13.6%	-101.5*	/	-19.2%
COc1ccc(Nc2ncc3c(n2)CC(c2ccccc2)CC3=O)cc1 (stereo not given)	0.92µM*	-15.8%	/	-9.5	3.2%	/
COc1ccc2c(c1)c1c(c(=O)n(-c3ccc(C)cc3)c(=O)n1CC(=O)c1ccc(Cl)cc1)n2C	17.1%[46.1 µM]	-10.6%	-20.4%	-15.8	/	-13.5%
Cc1cccn2c(=O)c3cc(C(=O)NCCN4CCOCC4)c(=N)n(CCc4ccccc4)c3nc12	-24.3%	-6.9%	-8.0%	-84.7*	?	-1.4%
O=S(=O)(c1cccc(Cl)c1)N1CCN(c2nc(-c3ccccc3)nc3ccccc23)CC1	/	/	-6.2%	/	/	-19.4%
C[N+](C)(C)CC(O)CC(=O)[O-] (stereo not given)	/	-3.5%	-13.8%	/	/	-8.3%
Fc1cccc(F)c1/C=N/Nc1ccccn1	/	63.3%	/	-31.2	/	/
Cc1ccc(CN(C(=O)COc2ccccc2Cl)c2ccccn2)o1	?	65.5%	-6.8%	72.7	3.4%[46.1 µM]	3.9%
CCCCCN(C(=O)CN1CCC(Cc2ccccc2)CC1)c1c(N)n(CCCC)c(=O)[nH]c1=O	?	-16.1%	-16.0%	46.0	10µM*	-16.1%
Cc1ccccc1-n1c(SCC(=O)c2ccccc2)nnc1-c1ccc(F)cc1	?	26.0%	-18.1%	?	/	-15.4%
COc1ccccc1CN1Cc2ccccc2Oc2ccccc2S1(=O)=O	/	/	/	-32.3	/	/
Cc1ccc(-c2cc(C(=O)NCCCN3CCOCC3)no2)cc1	-16.7%	?	?	-67.2*	1.1%	-11.1%
CCN1CCN(Cc2ccc(NC(=O)c3cc(NC(=O)c4cc5cccc(OC)c5o4)cc(OC)c3)cc2C(F)(F)F)CC1	/	39.8µM*!	?	-101.7*!	/	12.6µM*!
CCCCn1c(NCc2ccccc2O)nc2ccccc21	/	13.1%	-20.0%	24.4	/	-21.2%
CCCCCN(CCCCC)C(=O)[C@H](CCC(=O)O)NC(=O)c1ccc(Cl)c(Cl)c1	/	/	/	/	7.3%	/
CCN(CC)CCCNC(=O)c1cc2c(-c3ccc(Cl)cc3)nn(C)c2s1	/	-6.5%	-14.1%	/	/	?
O=C(CN1CCN(S(=O)(=O)c2ccc(Cl)cc2)CC1)N1CCCC1	23.3%	-11.1%	-6.8%	-14.9	?	-11.8%
COc1cccc(OC)c1C(=O)OCC(=O)N1CCC(Cc2ccccc2)CC1	-5.6%[46.1 µM]	-5.9%	i	-99.5*	4.6%[46.1 µM]	-7.6%
CCn1cc2nc(SCc3cc(C)ccc3C)n(Cc3ccc(OC)cc3)c(=O)c2n1	?	?	?	1.6	/	?
O=c1c2ccccc2c(-c2ccc(O)cc2)nn1-c1cccc(C(F)(F)F)c1	?	39.8µM*	?	?	?	11.2µM*
CCn1ncc(C2=NOC(C(=O)NCc3ccccc3)C2)c1C (stereo not given)	-22.3%	-25.4%	/	-60.1*	?	/
c1ccc(COc2ncnc3c2ncn3CCCN2CCN(Cc3cccc4ccccc34)CC2)cc1	/	28.2µM*	10µM*	-39.8	/	11.2µM*
SMILES	LASV entry inh	FMDV inh	VACV mCherry inh	HCMV antiviral	MARV entry inh	Vaccinia Venus
Cc1ccc(C(=O)N2CCN(c3ncnc4c3cnn4-c3ccccc3)CC2)cc1	/	/	/	-76.9*	/	/
Cc1cn2c(=O)cc(COc3ccc(Cl)cc3)nc2s1	33.1%[46.1 µM]	-8.7%	-9.6%	6.0	-4.1%[46.1 µM]	-16.6%
COC(=O)c1ccc(NC(=O)C2CCN(C(=O)c3cc(OC)c(OC)c(OC)c3)CC2)cc1	0.5%	-7.0%	-1.5%	-101.1*	19.0%[46.1 µM]	-18.3%
Cc1cc(Br)cc(C)c1NC(=O)c1ccccc1[N+](=O)[O-]	-7.1%	-14.5%	-10.1%	?	?	-4.7%
Cc1cc(S(=O)(=O)N2CCN(Cc3noc(CCC(=O)N4CCCCC4)n3)CC2)ccc1F	7.9%[46.1 µM]	-3.8%	-10.1%	-109.8*	/	-5.6%
CCOC(=O)c1c(NC(=O)c2cc3n(n2)C(C(F)(F)F)CC(c2cccs2)N3)sc(C)c1C (stereo not given)	-19.1%	0.0%	-9.0%	?	9.0%	-4.8%
Cc1nn(-c2ccc3nnc(C)n3n2)c(C)c1CCC(=O)Nc1ccc(OC(F)(F)F)cc1	?	-15.0%	-19.0%	-23.5	/	-16.4%
CCCCCCCCCCOC(=O)Cn1c(COc2ccccc2OC)[n+](C)c2ccccc21	?	?	?	?	2.51µM*	14.1µM*
Cc1oc(-c2ccc(Cl)cc2)nc1CN1CCCC(C(=O)NCc2ccc(Cl)cc2)C1 (stereo not given)	9.5%[46.1 µM]	35.5µM*	-21.4%	6.1	9.3%[46.1 µM]	-16.4%
Cc1[nH]n(-c2ccccc2)c(=O)c1/C=N/NC(=O)c1cccc([N+](=O)[O-])c1	?	0.0%	/	-104.2*	?	-7.7%
COc1ccccc1C(CC(=O)c1ccccc1)CC(=O)c1ccccc1	?	15.5%	-7.1%	-76.9*	?	-4.4%
CC(C)Nc1ccc(-c2nc(-c3ccncc3)no2)cc1[N+](=O)[O-]	16.3%[46.1 µM]	33.2%	-6.9%	8.9	0.8%[46.1 µM]	-1.5%
CC1CCC(C(=O)NC(C(=O)OCC(=O)c2ccc(Br)cc2)C(C)C)CC1 (stereo not given)	-11.9%[46.1 µM]	0.0%	-1.6%	?	-15.8%[46.1 µM]	-2.7%
CCOc1ccc(-c2c(C)n(-c3ccc(OCC)cc3)c3[n+]2CCCCC3)cc1	?	?	-19.7%	-94.8*	?	-18.1%
CON(C)C(=O)/C=C/[C@@H](CC1CCCC1)NC(=O)C(F)(F)F	/	/	/	-14.4	/	/
O=C(Nc1ccc2c(c1)OCO2)c1ccc(Cl)cc1Cl	?	-7.8%	-14.1%	108.2	6.31µM*	-19.2%
CCOCCCNC(=O)c1ccc(-n2c(-c3ccccc3)cc3c2CCCC3)cc1	?	-6.2%	-10.9%	-66.0*	/	-20.2%
CCCCn1c(=O)c2oc3ccccc3c2n(CC(=O)Nc2cccc(Cl)c2C)c1=O	-3.5%[46.1 µM]	-5.2%	?	-24.8	/	-24.9%
COc1ccc(O)c(CN2CCC3(CC2)c2ccccc2[C@@H](NC(=O)c2cccc(F)c2)[C@@H]3OC)c1	/	2.0%	-17.8%	/	/	-7.0%
COC(=O)c1sc2nc(CN3CCN(c4ccc(OC)cc4)CC3)[nH]c(=O)c2c1C	-15.1%	-2.9%	-12.8%	-79.9*	-4.5%	3.2%
O=C1/C(=C/c2ccncc2)Oc2cc(OS(=O)(=O)c3ccccc3)ccc21	/	?	/	1.4	/	/
Cc1ccc(-c2nnc(Nc3ccc(O)cc3)c3ccccc23)cc1S(=O)(=O)N1CCCCC1	1.4%[46.1 µM]	-7.3%	?	-90.2*	/	?
